PubChem BioAssay (NCATS)
Results filed as inconclusive are left out. Where a call stands in place of a potency, no number is given. The source made the active and inactive calls. Calls come from the whole dose curve; as a rule, active = well fitted cell-killing curve with a large enough effect; inconclusive = small, poorly fitted or top-dose-only effect, or effect the other way; inactive = no such curve, though single readings can be large or run the other way.

Assay: Quantitative High-Throughput drug screen in 47 multiple myeloma cell lines against the NCATS MIPE library collection: KMS12PE_JCRB cell viability assay (AID 1918972); note: nearly all actives have a fitted effect of over 30% in size
Conditions: KMS12PE myeloma viability, CellTiter-Glo ATP, 48 h; series mostly up to 45.8 µM
Text: PI: Beverly A. Mock Ph.D.
Laboratory of Cancer Biology and Genetics,
Center for Cancer Research, National Cancer Institute,
National Institute of Health, Bethesda, Maryland
Drug resistance and disease progression are common in multiple myeloma (MM) patients, underscoring the need for new therapeutic combinations. […] We hypothesized that effective combinations would reduce MYC expression and enhance p16 activity. […] These preclinical data identify potentially useful drug combinations for evaluation in drug-resistant MM and reveal potential mechanisms of combined drug sensitivity.
Described herein is the primary MIPE qHTS used to cherrypick compounds. Validated compounds were then further tested for potential synergistic activiy.
[1] Peat TJ, Gaikwad SM, Dubois W, Gyabaah-Kessie N, Zhang S, Gorjifard S, Phyo Z, Andres M, Hughitt VK, Simpson RM, Miller MA, Girvin AT, Taylor A, Williams D, D'Antonio N, Zhang Y, Rajagopalan A, Flietner E, Wilson K, Zhang X, Shinn P, Klumpp-Thomas C, McKnight C, Itkin Z, Chen L, Kazandijian D, Zhang J, Michalowski AM, Simmons JK, Keats J, Thomas CJ, Mock BA. Drug combinations identified by high-throughput screening promote cell cycle transition and upregulate Smad pathways in myeloma. Cancer Lett. 2023 Aug 1;568:216284. doi: 10.1016/j.canlet.2023.216284. Epub 2023 Jun 24. PMID: 37356470; PMCID: PMC10408729.
SEQUENCE No. (e.g., 1, 2, 3, etc.); […] (e.g., Cells, Incubation, Reagent, etc.); VALUE and DESCRIPTION.
1; Cells; 5 uL; white, solid bottom 1536-well Greiner assay plate.
2; Compounds; 23 nL; Kalypsis pin tool (Wako USA) equipped with a 1536-well pin head to transfer to the assay plates.
3; Incubation; 48 hours; 37C incubation.
4; Reagent;5uL; CellTiter Glo (Promega).
5; Detector; 425V; Luminescence; Viewlux PerkinElmer.
NOTES (numbers refer to Sequence numbers above)
1. The cell-based screening methods employed in this study were like those previously published. Briefly, the corresponding myeloma cell lines were screened in 1,536-well plates with 500 cells, 5-uL per well for inhibition of cell viability (assessed by measuring ATP levels with CellTiterGlo).
2. NCATS MIPE 4.0 library of approved and investigational drugs were added using the Kalypsis pin tool. Wells treated with DMSO only for 100% viability and media only wells for 0% viability were used as controls.
3. The assay plates were covered and incubated for 48 hours in a 37C, 5% CO2 incubator with controlled humidity.
4. After 48 hours, CellTilter-GloTM luminescent substrate mix (Promega) reagent was added to the assay plate and plates we incubated for 5 min at room temperature.
5. Signal was measured as median relative luminescence units on a ViewLux (PerkinElmer) multiplate reader.
[1] Heske CM, Davis MI, Baumgart JT, Wilson K, Gormally MV, Chen L, Zhang X, Ceribelli M, Duveau DY, Guha R, Ferrer M, Arnaldez FI, Ji J, Tran HL, Zhang Y, Mendoza A, Helman LJ, Thomas CJ. Matrix Screen Identifies Synergistic Combination of PARP Inhibitors and Nicotinamide Phosphoribosyltransferase (NAMPT) Inhibitors in Ewing Sarcoma. Clin Cancer Res. 2017 Dec 1;23(23):7301-7311. doi: 10.1158/1078-0432.CCR-17-1121. Epub 2017 Sep 12. PMID: 28899971; PMCID: PMC6636827.
Potency is the fitted concentration of half-maximal effect.

Compound	Potency
Cc1cccc(C)c1OCC(=O)N[C@@H](Cc1ccccc1)[C@@H](O)C[C@H](Cc1ccccc1)NC(=O)[C@H](C(C)C)N1CCCNC1=O	6.62 µM (active)
O=c1cc(N2CCOCC2)oc2c(-c3ccccc3)cccc12	inactive
Cc1cccc(C#Cc2ccccc2)n1	inactive
Nc1ccc(S(N)(=O)=O)cc1	inactive
CN1CCC(=C2c3ccccc3CCc3sccc32)CC1	23.5 µM (active)
COc1c(O)cc2c(c1O)[C@@H]1O[C@H](CO)[C@@H](O)[C@H](O)[C@H]1OC2=O	inactive
CCOC(=O)C1=C[C@@H](OC(CC)CC)[C@H](NC(C)=O)[C@@H](N)C1	inactive
CCCCC(CC)COC(=O)C(C#N)=C(c1ccccc1)c1ccccc1 (stereo not given)	inactive
CN(C)C(=O)[C@H](O)[C@H](Cc1ccccc1)NC(=O)c1cc2cc(Cl)ccc2[nH]1	2.09 µM (active)
CCCCN(CCCC)CCC(O)c1cc2c(Cl)cc(Cl)cc2c2cc(C(F)(F)F)ccc12 (stereo not given)	inactive
Cc1nc(Nc2ncc(C(=O)Nc3c(C)cccc3Cl)s2)cc(N2CCN(CCO)CC2)n1	0.372 µM (active)
c1ccc2[nH]c(-c3cscn3)nc2c1	inactive
C=C(c1ccc(C(=O)O)cc1)c1cc2c(cc1C)C(C)(C)CCC2(C)C	inactive
Cn1c(NCCN(CCO)CCCc2ccc([N+](=O)[O-])cc2)cc(=O)n(C)c1=O	20.9 µM (active)
O=C(O)c1cn(-c2ccc(F)cc2)c2cc(N3CCNCC3)c(F)cc2c1=O	inactive
CC(C)[N+]1(C)[C@@H]2CC[C@H]1CC(OC(=O)C(CO)c1ccccc1)C2 (stereo not given in full)	16.6 µM (active)
S=c1nc[nH]c2nc[nH]c12	2.35 µM (active)
C[C@@H](c1ncncc1F)[C@](O)(Cn1cncn1)c1ccc(F)cc1F	inactive
Clc1ccc(C(Cn2ccnc2)OCc2ccsc2Cl)c(Cl)c1 (stereo not given)	18.7 µM (active)
CC1(C)NC(=O)N(c2ccc([N+](=O)[O-])c(C(F)(F)F)c2)C1=O	inactive

Compound	Potency
O=C(OC1C[C@H]2CC[C@@H](C1)[N+]21CCCC1)C(O)(c1ccccc1)c1ccccc1 (stereo not given in full)	inactive
COC(=O)N[C@H](C(=O)N[C@@H](Cc1ccccc1)[C@@H](O)CN(Cc1ccc(-c2ccccn2)cc1)NC(=O)[C@@H](NC(=O)OC)C(C)(C)C)C(C)(C)C	inactive
CC1Cc2ccccc2N1NC(=O)c1ccc(Cl)c(S(N)(=O)=O)c1 (stereo not given)	inactive
Cc1ncc([N+](=O)[O-])n1CC(C)O (stereo not given)	inactive
COC(=O)C1=C(C)NC(C)=C(C(=O)OCCCN2CCC(c3ccccc3)(c3ccccc3)CC2)C1c1cccc([N+](=O)[O-])c1 (stereo not given)	inactive
NC(=NCc1ccccc1)NC(=O)c1nc(Cl)c(N)nc1N	23.5 µM (active)
O=C(O)c1cccnc1Nc1cccc(C(F)(F)F)c1	inactive
CCCc1cc(=O)[nH]c(=S)[nH]1	inactive
CNC[C@H](O)c1ccc(O)c(O)c1	inactive
COc1ccccc1N1CCN(CCN(C(=O)C2CCCCC2)c2ccccn2)CC1	18.7 µM (active)
NNc1nncc2ccccc12	inactive
O=C1c2c(O)cc(O)cc2OC(c2ccc(O)c(O)c2)C1O (stereo not given)	inactive
O=C(O)CCNC(=O)c1ccc(N=Nc2ccc(O)c(C(=O)O)c2)cc1	inactive
CC(C)c1ccc2c(c1)c(SC(C)(C)C)c(CC(C)(C)C(=O)O)n2Cc1ccc(Cl)cc1	inactive
C=CCc1cc(OC)c(O)c(C(=O)NCCO)c1	inactive
O=Nc1c(-c2c(O)[nH]c3cc(Br)ccc23)[nH]c2ccccc12	1.18 µM (active)
Cc1nc(-c2ccc(OCC(C)C)c(C#N)c2)sc1C(=O)O	inactive
CC(C)c1ccc2oc3nc(N)c(C(=O)O)cc3c(=O)c2c1	inactive
O=C(CS(=O)Cc1ccco1)NCC=CCOc1cc(CN2CCCCC2)ccn1 (stereo not given)	inactive
CC(=O)N1CCN(c2ccc(OC[C@H]3CO[C@](Cn4ccnc4)(c4ccc(Cl)cc4Cl)O3)cc2)CC1	5.26 µM (active)
